High-throughput results: PubChem BioAssay, National Center for Advancing Translational Sciences (NCATS)
Rows were chosen to be rich in hits. Some 0.86% of all compounds tested hit in one or more screens of this group.
PGK inhibitor: T. brucei PGK inhibition | AID 602233 | PGK/GAPDH coupled, Kinase-Glo luminescence, 60 min | actives 0.043% (n = 380,000) | Potency, µM (top dose mostly 57.5 µM), inactives show at the highest dose activity change, negative = inhibition, hits mostly inhibitors; also: nearly all actives have a fitted effect of over 60% in size
Target sequence (P07378 whole entry, looked up): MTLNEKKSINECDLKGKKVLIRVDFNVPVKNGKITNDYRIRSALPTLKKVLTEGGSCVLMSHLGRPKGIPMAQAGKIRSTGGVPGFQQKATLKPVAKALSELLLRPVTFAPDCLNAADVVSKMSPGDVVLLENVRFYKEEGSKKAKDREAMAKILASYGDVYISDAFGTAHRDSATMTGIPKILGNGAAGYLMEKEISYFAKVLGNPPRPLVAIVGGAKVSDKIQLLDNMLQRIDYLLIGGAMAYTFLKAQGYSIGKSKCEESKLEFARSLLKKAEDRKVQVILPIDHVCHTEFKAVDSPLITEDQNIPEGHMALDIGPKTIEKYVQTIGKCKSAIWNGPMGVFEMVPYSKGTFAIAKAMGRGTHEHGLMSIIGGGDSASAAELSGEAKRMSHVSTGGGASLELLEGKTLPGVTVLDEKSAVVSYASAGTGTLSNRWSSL
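Luminescent ATP detection (Kinase-Glo Plus) follows a 60-minute room-temperature incubation, with wells lacking PGK as controls. Buffer: 100 mM TEA (pH 7.6), 5 mM MgCl2, 0.01% Tween-20. Coupling enzyme GAPDH (100 nM final) supplies unstable 1,3-BPG in-well.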
GLS inhibitor: inhibitors of human glutaminase (GLS). O94925. GLS enzymatic activity, qHTS titration. Potency, µM (highest dose often 45.5 µM), for the others: top-dose activity change, negative = inhibition, actives largely listed as inhibitors. actives 0.21% (n = 410,000)
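Compounds were pin-transferred onto hKGA, after which L-glutamine (1 mM solution) and a detection mix of glutamate oxidase, HRP and Amplex Red were added. Initial and 30 min RT fluorescence reads were collected.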
BLM inh: inhibitors of human Bloom syndrome helicase BLM. P54132. actives 0.2% (n = 350,000). recombinant BLM DNA unwinding, fluorescence dequenching. Potency, µM (highest dose often 56.1 µM), for the others: at the highest dose activity change, negative = inhibition, usual class: inhibitors. AID 2528;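 also: plate controls were vehicle for no effect and no enzyme for full effect; nearly all actives have a fitted effect of over 35% in size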
FEN1 inh: human FEN1 inhibition. P39748. Recombinant FEN1 flap cleavage, fluorescence, 15 min. Potency, µM (top dose mostly 114 µM), inactives show at the highest dose activity change, negative = inhibition, most hits filed as inhibitors. actives 0.35% (n = 390,000); also: nearly all actives have a fitted effect of over 65% in size
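In this screen, 50 nM flap DNA substrate was added to 10 nM FEN1 pretreated with compound for 15 min at room temperature; cleavage was followed with reads at 0 and 15 min, and Hill fitting gave concentration–response parameters.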
APE1 inh: APE1 (human) endonuclease inhibition | Potency, µM (series often up to 65.8 µM), without a hit: top-dose activity change, negative = inhibition, actives largely listed as inhibitors | recombinant APE1, TAMRA/BHQ-2 abasic DNA cleavage fluorescence | P27695 | actives 0.35% (n = 350,000);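 also: plate controls were vehicle for no effect and reference inhibitor for full effect; nearly all actives have a fitted effect of over 55% in size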
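Activity was derived from the fluorescence gain between first and third kinetic reads (60 s intervals, ex 525/em 598 nm) after 50 nM THF-abasic TAMRA/BHQ-2 duplex was added to 0.75 nM APE1 preincubated 15 min with compound.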
RECQ1 helicase: inhibitors of human RECQ1 DNA helicase; P46063; RECQ1 DNA unwinding, red fluorescence kinetic read; Potency, µM (highest dose often 57.3 µM), for inactives: at the top dose activity, negative = inhibition, actives largely listed as inhibitors; actives 0.54% (n = 240,000);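 also: plate controls were vehicle for no effect and no enzyme for full effect; nearly all actives have a fitted effect of over 30% in size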
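RECQ1T1 50 nM; forked duplex (20 bp + 30-nt ss tails) 200 nM, ATP 2 mM final; pH 8.0, 2 mM MgCl2, 2.5 ug/ml poly(dI-dC); 15 min compound preincubation; discontinuous kinetic read over 2 h at RT.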
An asterisk follows results filed as active; i = inactive; u = inconclusive; x = no result given; ! = not confirmed by another sample; [ ] = dose if it differs, or a comment. Calls follow the shape of the dose curve; as a rule, active = well fitted curve in the direction sought with a large enough effect; inconclusive = small, poorly fitted or top-dose-only effect, or another doubt; inactive = no such curve, though single readings can be large; an effect the other way counts as inactive or inconclusive. Unless noted, % is scaled to controls: 0 for no effect and ±100 for the full control effect; potency is read from the fitted curve at half-maximal effect.

SMILES	PGK inhibitor	GLS inhibitor	BLM inh	FEN1 inh	APE1 inh	RECQ1 helicase
COc1cccc2sc(NN)nc12	-10.0%	14.1µM*	-12.9%	-19.1%	-3.7%	i
Cc1ccc(C)c(N2CCN(C(=O)c3cc(S(=O)(=O)N4CCCCCC4)cn3C)CC2)c1	-2.1%	26.6%	-6.7%	-24.3%	x	x
CCOc1cc(/C=C2/SC(=S)N(CC3CCCO3)C2=O)ccc1O (stereo unspecified)	-14.9%	-7.6%	-12.5%	-33.3%	-10.0%	14.1µM*
CCN(CC)c1ccc(C(=O)O)cc1	1.2%	25.4%	-13.0%	14.5%	4.3%	-2.7%
O=C(O)CCc1c2ccc(=O)c(O)c-2oc2c(O)c(O)ccc12	x	x	x	1.41µM*	x	x
Cn1c(=O)c2c(nc(N/N=C/c3ccncc3)n2Cc2ccccc2)n(C)c1=O	-7.0%	12.6µM*	-2.3%	-4.7%	-1.1%	i
Cc1nn2c(=O)cc(COC(=O)c3cccc(NC(=O)COc4ccccc4C)c3)nc2s1	-4.4%	3.1%	-1.9%	-10.5%	x	x
C=C(C)C(=O)Nc1cccc(C2=NOC3(C2)C[C@@H](C(N)=O)N(C(=O)c2ccc(Cl)cc2)C3)c1 (stereo partly specified)	2.24µM*	10µM*	-18.7%	u	u	12.6µM*
O=C(O)[C@H]1/C(=C/CO)O[C@@H]2CC(=O)N21	x	x	x	x	-3.2%	x
NS(=O)(=O)c1ccc(NCCCn2ccnc2)c([N+](=O)[O-])c1	8.6%	2.6%	-0.6%	0.9%	40.8%	x
COc1ccc(-n2c(-c3ccc(Cl)cc3Cl)n[nH]c2=S)c(OC)c1	-5.0%	11.2µM*	1.1%	-12.0%	6.3%	x
O=c1[nH]c2ccccc2c(O)c1O	i	5.62µM*	-2.5%	-15.3%	-6.3%	-13.3%
CN(C)CCCn1cc(C2=C(c3c[nH]c4ccccc34)C(=O)NC2=O)c2ccccc21	x	x	-13.6%	x	-10.1%	28.2µM*!
COC(=O)CSc1nc(N)c(C#N)c(-c2ccc(O)cc2)c1C#N	-12.4%	11.2µM*	-8.3%	0.2%	4.4%	17.2%
CC(C)(C)c1ccc(Cn2cnc3c(cnn3C(C)(C)C)c2=O)cc1	x	x	x	14.1%	-6.7%	x
CCOc1cc(/C=N/NC(=O)c2ccc(=O)n(C)c2)ccc1O	5.8%	7.94µM*	-5.6%	2.6%	-8.5%	i
N#Cc1c2ccc(O)cc2n2ccccc12	-8.3%	11.2µM*	-0.5%	-32.5%	u	-3.6%
Cc1ccc2oc(=O)c(/C=C(\O)c3ccco3)nc2c1	i	-3.7%	-8.8%	9.1%	11.9%	15.5%
C[n+]1ccnc2ccccc21	x	x	x	9.9%	x	x
Cc1c(C)c2ccc(OCC(=O)N[C@@H](Cc3ccccc3)C(=O)O)cc2oc1=O	i	15.8µM*	-1.8%	1.9%	37.5%	x
Cc1cc(=O)[nH]c2cc(N)ccc12	x	x	x	2.3%	x	x
COc1ccc2nc(-n3c(O)c(C4=c5ccccc5=NC4=O)[nH]c3=S)sc2c1	u	-13.6%	20µM*	31.6µM*	-4.0%	-5.8%
C/C(=N\Nc1ccc(C(=O)O)cc1)c1ccc(Br)cc1	u	-18.1%	0.3%	1.8%	25.1µM*	i
COc1ccc2c(c1)C(=O)[C@H](OC(=O)NS(=O)(=O)c1ccc(F)cc1)[C@@H](c1ccc(OC)c(Br)c1)O2	x	x	3.9%	x	7.0%	1.2%
C/C1=C2/[N-]C(C(CC(N)=O)[C@@]2(C)CCC(=O)NCC(C)OP(=O)([O-])O[C@H]2[C@@H](O)[C@@H](n3cnc4cc(C)c(C)cc43)O[C@@H]2CO)[C@]2(C)N=C(/C(C)=C3N=C(/C=C4N=C1C(CCC(N)=O)C\4(C)C)[C@@H](CCC(N)=O)[C@]\3(C)CC(N)=O)[C@@H](CCC(N)=O)[C@]2(C)CC(N)=O.CC(=O)O.[Co] (stereo partly specified)	x	-14.1%	25.1µM*	x	x	x
SMILES	PGK inhibitor	GLS inhibitor	BLM inh	FEN1 inh	APE1 inh	RECQ1 helicase
CC(=O)c1ccc(NC(=O)CSc2nnc(-c3ccco3)c(-c3ccco3)n2)cc1	-22.3%	-18.8%	7.94µM*	31.6µM*	15.8%	-7.2%
O=C(CSc1nnc(SCc2ccccc2Cl)s1)N/N=C/c1c[nH]c2ccccc12	-3.9%	-0.3%	-10.5%	3.2%	1.1%	-4.9%
CC(C)CO/N=C1/C[C@@H](O)[C@@H](O)[C@@H]2[C@H]3C(=O)N(c4ccc(F)cc4F)C(=O)[C@@H]3CC[C@H]12	x	x	1.3%[12.4 µM]	x	13.9%[12.4 µM]	-1.2%[11.5 µM]
Cc1ccc(C)n1-c1ccc(N(C)C)cc1	-4.8%	12.6µM*	4.0%	-0.5%	12.4%	-23.2%
CCc1nnc(SCC(=O)N2CCCc3ccccc32)nc1CC	-4.4%	-9.1%	0.8%	8.8%	-1.1%	-2.7%
Oc1cccc(Nc2c3ccccc3nc3ccccc23)c1	-1.6%	-1.8%	10.9%	u	27.8%	x
COc1cc(-c2nnc(COC(=O)c3ccc(C)o3)o2)cc(OC)c1OC	-18.9%	-10.2%	x	0.4%	23.8µM*	x
CCc1ccc(OCC2c3cc(OC)c(OC)cc3CCN2C(=O)COc2ccccc2)cc1 (stereo unspecified)	-2.1%	1.3%	-12.3%	-18.6%	x	x
CCOC(=O)c1ccc(CC(=O)c2ccc(O)cc2O)o1	-1.6%	21.8%	-0.2%	-1.0%	-2.0%	-3.0%
O=[N+]([O-])c1cc2c(cc1/C=N/NS(=O)(=O)c1ccc(Br)cc1)OCO2	-1.3%	-0.7%	-0.9%	50.1µM*	-1.0%	i
